# Source: PubChem BioAssay AID1053143 (Broad Institute, 2014)
# In all, about 3,400 compounds went through this assay and about 120 (3.5%) were called active. The list is a sample of the results. Where a call stands in place of a potency, no number is given. Potency and affinity values are given separately. Unmarked numbers belong to inactive results. How the calls were made is not given here.
# Assay: viability loss in HepG2 hepatoma cells – cell-based, ATP luminescence, cherry-pick, activator set 2, cytotoxicity control, dose response (AID 1053143)
# Conditions: CellTiter-Glo ATP luminescence, 72 h; series mostly up to 26 µM
row,Structure (SMILES),"activity change, negative = cytotoxicity"
1,COC(=O)CSc1nc2ccccc2c(=O)n1C,inactive
2,COc1cc(CO)ccc1OCc1ccc(Cl)nc1,inactive
3,Clc1ccccc1OCc1nc(-c2ccccn2)no1,inactive
4,Cn1c(SCC(=O)c2ccccc2)nnc1-c1ccco1,inactive
5,Cc1cc(C(=O)COC(=O)c2cccc(S(=O)(=O)N(C)C)c2)c(C)n1CC1CCCO1 (centres undefined),inactive
6,CC(C)Oc1ccc(C(=O)OCC(=O)c2ccc[nH]2)cc1,inactive
7,COC(=O)CSC(C(=O)Nc1ccc(C)c(C)c1)c1ccccc1 (centres undefined),inactive
8,CCCc1nc2c3ccccc3ccn2c1Cc1ccccc1,inactive
9,COc1ccc2[nH]c3c(=O)n(CCc4ccccc4)cnc3c2c1,inactive
10,Nc1ccc(C(=O)OCCc2ccccc2)cc1,inactive
11,O=C(Nc1ccc(Cl)cn1)c1ccccc1F,inactive
12,O=C(Nc1ccc(Cl)cn1)c1ccc2nccnc2c1,inactive
13,OCC1OC(n2ccc3c(SCc4ccccc4)ncnc32)C(O)C1O (centres undefined),-7.9% [at 6 µM]
14,Cc1cc(N2CCOCC2)nc2cc(O)ccc12,inactive
15,O=C1c2ccccc2NC(c2ccc(-c3cccs3)o2)N1O (centres undefined),inactive
16,c1cnc(SCCCOc2ccc3ccccc3c2)nc1,inactive
17,Cc1ccc(NC(=O)CCC(=O)c2cccs2)cc1,inactive
18,C=CCNc1nc(-c2ccc3c(c2)OCCO3)cs1,inactive
19,O=c1oc(CCCO)cc2ccc(/C=C/c3cccc([N+](=O)[O-])c3)cc12,inactive
20,CN1CCCN(C(=O)c2cc(-c3cccc4ccccc34)nc3ccccc23)CC1,inactive
21,CC(C)c1cc(C(=O)NCCc2ccccc2)no1,inactive
22,O=C(Nc1ccc(F)c(Cl)c1)c1cc(-c2ccco2)on1,inactive
23,COc1ccc(NC(=O)c2cc(-c3ccco3)on2)cc1,inactive
24,O=C(Nc1cccnc1Cl)c1cc(-c2ccco2)on1,inactive
25,COc1ccc2cc(-c3ccccc3)c(=O)oc2c1,inactive

row,Structure (SMILES),"activity change, negative = cytotoxicity"
1,Cc1ccc(C)c(OCc2cc(C(=O)N3CC[C@H](O)C3)no2)c1,inactive
2,COC(=O)C1=C(N)Oc2c(oc(CO)cc2=O)C1c1ccc(F)cc1 (centres undefined),inactive
3,Fc1ccc(SCCc2ccccn2)cc1,inactive
4,Cc1ccc(C(=O)Nc2cccc(-c3ccc(N4CCOCC4)nn3)c2)cc1,inactive
5,CCOC(=O)C1CCN(C(=O)C(CC)c2ccccc2)CC1 (centres undefined),inactive
6,CCOC(=O)C1CCN(C(=O)/C=C/c2ccccc2)CC1,inactive
7,O=C(Nc1cccc(-c2ccc(N3CCOCC3)nn2)c1)c1cccc(Cl)c1,inactive
8,Fc1ccc(/C=C/c2nnc(-c3cccs3)o2)cc1,inactive
9,O=C(C=NNc1ccccc1)c1ccccc1,inactive
10,CCC(C)C(=O)Nc1nnc(-c2cccs2)s1 (centres undefined),inactive
11,O=C(Nc1cccnc1)c1ccc(Oc2ccccc2)cc1,inactive
12,O=C(Nc1ccccc1F)c1ccc2c(c1)OCO2,inactive
13,O=C(Nc1cccnc1Cl)c1cc2ccccc2o1,inactive
14,O=C(Nc1cccc([N+](=O)[O-])c1)c1ccc2c(c1)OCCO2,inactive
15,O=C(Nc1ncccc1Cl)c1cc2ccccc2o1,inactive
16,O=C(Nc1ccc(Cl)cc1Cl)c1ccc2c(c1)OCCO2,inactive
17,O=C(Nc1ncccc1O)c1ccc2ccccc2c1,inactive
18,NC(=O)c1ccccc1NC(=O)c1ccc2c(c1)OCO2,inactive
19,CC(=O)Oc1ccc(Oc2ccc(-c3noc(C)n3)cc2)cc1,inactive
20,CSc1nnc(NC(=O)c2ccc(S(=O)(=O)N(C)C)cc2)s1,inactive
21,CN(C)c1ccc(-c2nnc(-c3cccs3)o2)cc1,inactive
22,CCN(CC)C(=O)C1CCN(Cc2cn(C)nc2-c2ccc(Oc3ccccc3)cc2)CC1,inactive
23,COc1ccc(-c2[nH]ncc2CNC(C)c2ccccc2Cl)cc1F (centres undefined),inactive
24,O=C(O)c1ccccc1-c1ccccc1C(=O)NNc1ccccc1,inactive
25,O=C(N/N=C/c1ccc(N2CCOCC2)cc1)c1ccccn1,inactive

row,Structure (SMILES),"activity change, negative = cytotoxicity"
1,O=C(COC(=O)c1ccc(F)c(S(=O)(=O)N2CCCCC2)c1)NCc1ccc(F)cc1,inactive
2,Oc1ccc(-c2csc(Nc3ncccn3)n2)c(O)c1,inactive
3,Oc1ccc(-c2csc(Nc3ccc4c(c3)OCO4)n2)c(O)c1,inactive
4,O=C(/C=C\Nc1ccc2c(c1)OCO2)c1ccc2c(c1)OCO2,inactive
5,Fc1ccccc1-c1nc(-c2ccncc2)no1,inactive
6,Fc1ccccc1-c1nc(-c2ccccc2)no1,inactive
7,S=C(c1ccc(-c2cccc(Cl)c2)o1)N1CCCCC1,inactive
8,COc1ccc(/C=C/C(=O)c2ccc[nH]2)cc1OC,inactive
9,Cc1ccc(Cc2c(-c3cccc(Cl)c3)nc3ccc(Br)cn23)cc1,inactive
10,COc1ccc(C2=NN(C(=O)c3ccccc3C(=O)O)C(c3ccccc3O)C2)cc1 (centres undefined),inactive
11,CC(=O)N1N=C(c2ccccc2)CC1c1cn(C)c2ccccc12 (centres undefined),inactive
12,O=c1oc2ccccc2cc1-c1nnc(NCc2ccco2)s1,inactive
13,Cc1cc(OCc2cc(C(=O)N(C)C3CCOC3)no2)cc(C)c1Cl (centres undefined),inactive
14,Nc1c(C(=O)Nc2ccc3c(c2)OCCO3)nnn1Cc1cccc(Cl)c1,inactive
15,C(/CCc1ccccc1)=N\Nc1nc2ccccc2[nH]1,inactive
16,O=[N+]([O-])c1ccc2nc(-c3ccccc3[N+](=O)[O-])[nH]c2c1,inactive
17,Oc1ccc(Br)cc1-c1cc(-c2ccccc2F)[nH]n1,inactive
18,Cc1ccccc1-c1cc(-c2ccccc2O)n[nH]1,inactive
19,Oc1ccccc1-c1cc(-c2ccc(F)cc2)n[nH]1,inactive
20,CC(C)(C)NC(=O)c1cccc(NC(=O)c2cccc(O)c2)c1,inactive
21,CCC(=O)Nc1cc(NC(=O)CSc2ncc(-c3ccc(F)cc3)n2Cc2ccco2)ccc1C,inactive
22,O=C(CSc1nncs1)NC(=O)Nc1ccc2c(c1)OCCO2,inactive
23,CC(C)NC(=O)c1cc(-c2cccs2)on1,inactive
24,Cc1ccc(NC(=O)c2cc(-c3cccs3)on2)cc1C,inactive
25,CCOC(=O)c1ccc(NC(=O)C2CC3CCC2C3)cc1 (centres undefined),inactive

row,Structure (SMILES),"activity change, negative = cytotoxicity"
1,CCOc1ccc(C(=O)Nc2ccc3[nH]ncc3c2)cc1,inactive
2,CCOc1ccc(C(=O)NC2CCCCCCC2)cc1,inactive
3,O=C(Nc1ccc2ccccc2n1)c1ccccc1Cl,inactive
4,Cn1c(CCNC(=O)c2ccco2)nc2cc(NC(=O)c3ccco3)ccc21,inactive
5,CC(C)(C)C(=O)Nc1nc2cc3c(cc2s1)OCO3,inactive
6,O=C(Nc1nc2ccc(F)cc2s1)c1cccs1,inactive
7,Cc1ccc(C(=O)Nc2nc3ccc(Cl)cc3s2)o1,inactive
8,O=C(Nc1nc2cc3c(cc2s1)OCCO3)C1CCCCC1,inactive
9,O=C(Nc1nc2cc3c(cc2s1)OCO3)C1CCCCC1,inactive
10,CN(C)S(=O)(=O)c1ccc2nc(NC(=O)c3cccnc3)sc2c1,inactive
11,CC(=O)Nc1nc2cc3c(cc2s1)OCCO3,inactive
12,COc1ccc2nc(NC(=O)c3ccccc3O)sc2c1,inactive
13,Nc1[nH]n(-c2ccccc2)c(=O)c1N=Nc1ccccc1,inactive
14,CC(=O)Nc1cccc(-c2csc(Nc3ncccn3)n2)c1,inactive
15,COc1ccc(N(C(=O)c2ccc(S(=O)(=O)N3CCCC3)cc2)C2C=CS(=O)(=O)C2)cc1 (centres undefined),inactive
16,N/C(=N\OC(=O)c1ccc2c(c1)OCO2)c1ccncc1,inactive
17,N#Cc1cccc(NC(=O)COC(=O)Cn2nc(-c3ccccc3)oc2=O)c1,inactive
18,CC1CC(O)C(C)CN1 (centres undefined),inactive
19,O=C(NC1CCCCC1)c1ccc2ccccc2c1,inactive
20,CCc1ccccc1Nc1nc(N)nc(CSCC(=O)Nc2ccc(C)c(C)c2)n1,inactive
21,O=c1[nH]c(-c2ccccc2)nnc1-c1ccccc1,inactive
22,O=C(OCC(=O)c1ccc(Br)s1)c1ccc(O)cc1,inactive
23,c1cncc(CNc2cccc(-c3nc4ccccc4[nH]3)c2)c1,inactive
24,O=C(Nc1ccc(-c2nc3ccccc3o2)cc1)c1cccnc1,inactive
25,Cc1ccc(-c2cc3nc(NCCc4ccncc4)n(C)c(=O)c3s2)cc1,inactive

row,Structure (SMILES),"activity change, negative = cytotoxicity"
1,Cc1ccc(C(=O)Nc2ccc(N3CCCCC3)cc2)cc1,inactive
2,O=C(Cc1ccccc1)Nc1ccc(N2CCCCC2)cc1,inactive
3,COc1ccc(-c2cn3cccc(C)c3n2)cc1F,inactive
4,COc1ccc(C2=Nc3ccccc3N(C(=O)c3ccc4ncccc4c3)C2C(=O)NC(C)(C)C)cc1 (centres undefined),inactive
5,CN(C)c1ccc(N=Nc2ccc(S(N)(=O)=O)cc2)cc1,inactive
6,Cc1ccc2nc(/C=C/c3cccc(F)c3)ccc2c1,inactive
7,COc1cc(/C=C/c2ccc3cccc(O)c3n2)cc(Cl)c1OC,inactive
8,Cc1cccc(/C=C/c2ccccc2)n1,inactive
9,CCNS(=O)(=O)c1ccc2nc(NC(=O)/C=C/c3cc(OC)c(OC)c(OC)c3)sc2c1,inactive
10,Cc1cccc(NC(=O)Nc2ccc3c(c2)OCO3)n1,inactive
11,O=C(NC1CCCC1)c1noc2c1CCCCC2,inactive
12,O=C(NC1CCCCCCC1)NC1CCCCC1,inactive
13,O=C(Nn1c(SCc2cccc([N+](=O)[O-])c2)nc2ccccc2c1=O)c1ccccc1,inactive
14,O=C(Nc1ccc(N2CCCC2)cc1)c1cccc(Cl)c1,inactive
15,Cc1ccc(Nc2cc(C)nc(-c3ccccc3O)n2)cc1,inactive
16,Oc1ccccc1/C=N/Nc1cccc2cccnc12,inactive
17,O=C(O)c1ccc(N/N=C/c2cccc3cccnc23)cc1,inactive
18,COc1ccc(-c2cc3cc(OC)c(OC)cc3cn2)cc1,inactive
19,COc1cccc(NC(=O)NCc2ccccn2)c1,inactive
20,Cc1cccc(-n2ncc3c(N4CCC(C)CC4)ncnc32)c1,inactive
21,Cc1nn(Cc2ccccc2Cl)c(Cl)c1C(=O)NCCc1ccccc1,inactive
22,CN(C)C(=O)c1ccc(-c2cc(C(F)(F)F)nn2C)s1,inactive
23,O=C(COc1ccc(Cl)cc1)Nc1ncc([N+](=O)[O-])s1,inactive
24,Cc1ccnc(NC(=O)c2ccc([N+](=O)[O-])s2)c1,inactive
